This is a sample that favours compounds with a hit; in the whole collection about 21% have one here.
HCV inhibitor: HCV inhibition | 340,000 tested, 3.4% active | Huh7.5.1 HCVcc-Cre infection, luciferase reporter, 44 h | Potency, µM (doses to about 41.8 µM), actives largely listed as inhibitors | AID 651820
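After 44 h co-culture of compound, cells and HCVcc-Cre (~0.5 moi), substrate is added for 15 min at room temperature and luciferase measured over 15 sec. Cells were seeded at 1,000/well and pre-cultured 4 h.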
AMA1 RON2 block: AMA1-RON2 (P. falciparum) interaction inhibition; AlphaScreen AMA1-biotinylated RON2 peptide binding; Potency, µM (titrated, usually from 58.2 µM), usual class: inhibitors; 360,000 tested, 0.2% active; AID 720542; note: nearly all actives have a fitted effect of over 45% in size
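AMA1 (3D7) with his tag at 25 nM final met compounds first, then biotinylated RON2 peptide at 25 nM; detection used donor plus acceptor beads, 10 µg/mL apiece, read by AlphaScreen after 30 min at room temperature.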
Cycloheximide cs: counter-screen for Shiga toxin inhibitors: cycloheximide protein synthesis inhibition; cell reporter, cycloheximide protein synthesis inhibition counterscreen; max response, %; 300,000 tested, 12% active; in the data active = max response mostly above about 13%, no sharp cut-off; inactive = mostly below about 14%; note: read at 38.3 µM for the half of the compounds with a filed dose
Pf growth 48h: P. falciparum growth inhibition at 48 hours (one generation); P. falciparum luciferase growth in erythrocytes, 48 h; Potency, µM (series often up to 28.7 µM), hits mostly inhibitors; 310,000 tested, 5.9% active; AID 504832
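First compound was added to culture medium, then infected red cells at 0.1% parasitemia and 2% hematocrit (final). After incubation at 37 C under 5% CO2, luciferase detection reagent was dispensed and light output recorded.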
Shiga toxin inh: inhibitors of Shiga toxin in Vero cells; Vero cells, Shiga toxin protein synthesis inhibition reporter; inhibition, % at 38.7 µM; 290,000 tested, 9.2% active; AID 2315; in the data active = inhibition mostly above about 28%, no sharp cut-off; inactive = mostly below about 43%
Pf growth 96h: P. falciparum growth inhibition at 96 hour, primary screen for plastid delayed-death inhibitors; P. falciparum luciferase reporter growth, 96 h; Potency, µM (highest dose often 28.7 µM), hits mostly inhibitors; 320,000 tested, 6.9% active
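Plates of compound plus infected erythrocytes (2% hematocrit, 0.05% parasitemia final) incubate 96 hours, 37 C, 5% CO2. Detection reagent added; reduced luminescence from the parasites' luciferase reporter flags inhibition.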
Numbers stand for hits; – = inactive; ? = inconclusive; · = no result given; [ ] = dose if it differs, or a comment. Unless noted, calls come from the whole dose curve; as a rule, active = well fitted curve in the direction sought with a large enough effect; inconclusive = small, poorly fitted or top-dose-only effect, or another doubt; inactive = no such curve, though single readings can be large; an effect the other way counts as inactive or inconclusive.

SMILES	HCV inhibitor	AMA1 RON2 block	Cycloheximide cs	Pf growth 48h	Shiga toxin inh	Pf growth 96h
COc1ccc(N=Cc2sc3ccccc3c2Cl)cc1	–	–	25.0	–	–	–
COc1cc(S(=O)(=O)N2CCn3cccc3C2C)ccc1NC(C)=O (centres undefined)	–	–	·	·	·	·
Cc1ccc(-n2ncc(C(=O)N3CCN(C(=O)c4ccco4)CC3)c2C2CCN(C(=O)OC(C)(C)C)CC2)cc1C	–	–	–	4.7µM	–	–
CC(=O)Nc1cc(-c2ccccc2)cn2c(-c3ccc(F)cc3)cnc12	·	–	·	·	·	·
Cc1nn(-c2ccccc2)c(Cl)c1/C=N/NC(=O)CNC(=O)c1ccccc1Cl	?	–	18	–	–	1.9µM
Clc1cccc(C2CCN(Cc3nc(CC4CC4)no3)C2)c1 (centres undefined)	–	?	–	–	–	–
CC(=O)c1cccc(NC(=O)c2ccc3c(=O)n4c(nc3c2)CCCCC4)c1	?	–	–	–	–	–
CC(NC(=O)c1ccc(N(C)C)cc1)C(c1cccs1)N1CCN(C)CC1 (centres undefined)	10µM	–	–	–	–	–
Oc1cccc2ccc(/C=C/c3cccs3)nc12	?	–	36	·	68	–
COc1ccc(/C=C/C(=O)NCCSCc2ccco2)cc1OC	–	–	–	–	–	–
CN(Cc1ccccc1)C(=O)Cc1ccccc1	–	–	–	–	–	–
CCOC(=O)c1c(/C=N/Nc2ccccc2)c2sc(C)cc2n1C	·	·	·	9.28µM	·	?
CCc1c(C)c(C#N)c2nc3ccccc3n2c1NCC1CCCO1 (centres undefined)	–	–	–	1.65µM	–	·
O=C(/C=C/c1ccc(Cl)cc1Cl)Nc1ccc(CN2CCOCC2)cc1	3.2µM	–	–	?	–	?
O=C(CNC(=O)c1cccs1)N/N=C/c1ccc(O)cc1O	–	–	–	–	–	?
CNc1nc(Nc2ccc(C(=O)OC)cc2)c2sccc2n1	·	–	·	·	·	·
OCC1CCCN(C(=S)Nc2ccc(OC(F)F)cc2)C1 (centres undefined)	–	–	26.2	–	63.3	–
COc1ccc(Nc2nc(C)cc(C)n2)cc1Cl	–	–	26	–	–	–
COc1ccc(N2CCN(C(c3cccs3)C(C)NC(=O)C(=O)N3CCCCC3)CC2)cc1 (centres undefined)	–	–	–	?	–	12µM
Cc1ccc(NC(=O)c2cccc(S(=O)(=O)Nc3c(C)n(C)n(-c4ccccc4)c3=O)c2)cc1C	–	–	·	·	·	·
Cc1cc(C(=O)CSc2ncccn2)c(C)n1Cc1ccco1	–	–	46	–	79	–
CC(C)(C)OC(=O)[C@H](Cc1ccccc1)NC(=O)c1nc[nH]c1C(=O)N[C@@H](Cc1ccccc1)C(=O)OC(C)(C)C	?	–	–	12µM	–	?
O=C(NCC1CCCO1)c1ccc(NC(=O)c2cccc([N+](=O)[O-])c2)cc1 (centres undefined)	?	–	–	–	–	?
COc1ccc(CNC(=S)Nc2ccc3nc(N4CCN(C)CC4)cc(C)c3c2)cc1	?	–	–	?	–	?
COC(=O)C1=C(O)/C(=C/c2cccc(OC)c2O)N=C1C	–	–	29.2	–	46.9	–
SMILES	HCV inhibitor	AMA1 RON2 block	Cycloheximide cs	Pf growth 48h	Shiga toxin inh	Pf growth 96h
O=C(NCCc1ccccc1)c1cccs1	–	–	29.0	·	–	–
Cc1ccc(Nc2nnc(SCC(=O)c3ccc(Br)s3)s2)c(C)c1	–	–[11.6 µM]	–	–	–	1µM
CCc1ccc2cc3c(cc2n1)C(=O)c1ccccc1-3	·	–	·	·	·	·
COc1ccc(Cc2nnc(NC(=O)CS(=O)(=O)Cc3ccccc3)s2)cc1	–	–	·	·	·	·
COC(=O)CCCNC(=O)c1ccc2[nH]c(C)c(C)c2c1	–	–	–	–	–	–
COc1ccc2oc(=O)c(C(=O)Nc3cccc(C(C)=O)c3)cc2c1	–	–	–	–	·	–
O=C(C=Cc1ccccc1)N1CCCCC1	–	–	·	·	·	·
CN1CCN(S(=O)(=O)c2cccs2)CC1	–	–	–	–	–	–
O=C(Nc1ccccc1N1CCOCC1)C1Cc2ccccc2CN1C(=O)c1ccco1 (centres undefined)	–	–	–	10µM	–	·
COc1ccccc1N(C)S(=O)(=O)c1ccc(C(=O)OC(C)C(=O)NCc2ccc3c(c2)OCO3)cc1 (centres undefined)	11µM	–	–	?	–	–
C=CCN1C(=O)c2ccccc2Sc2ccc(C(=O)N3CCC4(CC3)OCCO4)cc21	?	–	–	?	–	10µM
Cc1nn(-c2ccccc2)c(N)c1C(O)(CSc1nccn1C)C(F)(F)F (centres undefined)	–	–	–	·	–	?
Cc1cccc(C(=O)n2c(=S)nc3cc(C)ccn32)c1	–	?	46.0	–	125.5	–
CCN(CC)CCNC(C(=O)Nc1cc(C(F)(F)F)ccc1Cl)c1ccccc1 (centres undefined)	–	–	–	–	–	?
O=C(Nc1cccc(S(=O)(=O)N2CCOCC2)c1)c1cc2c(s1)CCC2	?	–	–	–	–	·
Cc1cc(Br)cn2c(Cc3cccc(F)c3)c(-c3ccc(C#N)cc3)nc12	·	–	·	·	·	·
CCc1nc2ccc(C(=O)N(CC)CCN(C)C)cn2c1N(CC)C(=O)NCCc1ccccc1	·	–	·	·	·	·
Cc1cc(C)cc(NC(=O)C2CCCN(c3ncccn3)C2)c1 (centres undefined)	–	–	11.5	–	–	?
CC(C)C(=O)NCCSc1c[nH]c2ccccc12	–	–	–	–	–	12µM
O=C1CC(c2ccccc2)c2cc(O)ccc2O1 (centres undefined)	–	–	–	–	–	10µM
CCOC(=O)c1ccc(NC(=O)C(CC)CC)cc1	–	–	30	–	71	·
COc1ccc2nc(-c3ccco3)c(-c3ccco3)nc2c1	?	–	53.9	·	–	–
CC(=O)NS(=O)(=O)c1ccc(NC(=O)C(C)NS(=O)(=O)/C=C/c2ccccc2)cc1 (centres undefined)	–	–	·	·	·	·
Cc1c(CCC(=O)N[C@@H](C)C(=O)O)c(=O)oc2cc3occ(-c4ccccc4)c3cc12	–	–	–	–	–	–
Clc1ccc(-c2csc(-c3ccno3)n2)cc1	–	–	23	–	–	–
O=C(CCN1CCN(c2ccccc2)CC1)Nc1ccc2c(c1)OCO2	–	–	–	?	–	–
O=C(CCC(=O)N1CCSc2ccccc21)NC1CCCCC1	–	–	–	–	–	?

High-throughput results from PubChem BioAssay.
